Laboratory results as given in paper PMC11062913.

molecular target: Histone H3.2 (UniProt P84233); experiment: cross-link between two proteins; cross-linking mass spectrometry

Listed as a hit, yes:
Transcription elongation factor A protein 1, P23193
Transcription elongation factor SPT5, O00267
DNA-directed RNA polymerase II subunit RPB7, P62487
Histone H4, P62799
